{
  "source": "the supplement of paper PMC9402605",
  "note": "± gives the standard deviation of the averaged measurements.",
  "data": [
    {"tested_on": "Caenorhabditis elegans N2", "experiment": "egg-laying rate relative to DMSO control (M9 buffer background) (fraction of control); higher = more egg-laying", "settings": "60 µM, 1 h", "protocol": "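About 20 young-adult wild-type C. elegans (N2) per well in 96-well plates were exposed to 60 uM compound for 1 h at room temperature, either in M9 buffer (to find stimulators) or in 12.3 mM serotonin + 7.7 mM nicotine (NS, to find inhibitors). Eggs per worm per hour were counted by automated imaging and normalised to the mean of proximal DMSO control wells. Values average the primary screen and two retests of the worm-active (wactive) Egl modulators.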", "values": [
      {"smiles": "CCOc1ccc(/C=C/[N+](=O)[O-])cc1", "note": "[wact-385]", "egg-laying rate": "0.274 ± 0.14"}
    ]}
  ]
}
